Assay results as given in PubChem BioAssay (EPA / NIEHS).
Records with an inconclusive call do not appear. Calls of active or inactive are those of the source. Rule for the calls, unless noted: active = hit-call score of the fitted dose curve at least 0.9, where 1 is the maximum; inactive = score below 0.9.

Key:
[1] = CCTE_Shafer_MEA_dev_firing_rate_mean: CCTE's Neural Network Formation Assay for Mean Firing Rate, Shafer Lab (AID 2284031)
Method in brief: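 Primary rat cortical neurons on 48-well MEA plates, exposed from plating day 0 with dosing renewed on DIV 5 and 9. Mean well firing rate over active electrodes, recorded days 5, 7, 9, 12, summarised as trapezoidal AUC.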

[2] = CCTE_Shafer_MEA_dev_per_burst_spike_percent: CCTE's Neural Network Formation Assay for Percent of Spikes in a Burst, Shafer Lab (AID 2284032)
Method in brief: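 Rat primary cortical neurons on 16-electrode MEA wells, dosed from plating day 0 for 12 days with renewal on DIV 5 and 9; spikes-in-bursts percentage averaged over bursting electrodes, collapsed as AUC across days 5, 7, 9, 12; loss direction versus DMSO.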

[3] = CCTE_Shafer_MEA_dev_burst_rate: CCTE's Neural Network Formation Assay for Burst Rate, Shafer Lab (AID 2284042)
Method in brief: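 Primary rat cortical neurons on PEI-coated 48-well MEA plates (laminin added with cells at plating) (16 electrodes/well), exposed from plating to day 12, dosing renewed at DIV 5 and 9. Burst rate averaged over active electrodes, recorded DIV 5, 7, 9, 12, summarized as AUC; loss versus DMSO.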

[4] = CCTE_Shafer_MEA_dev_bursting_electrodes_number: CCTE's Neural Network Formation Assay for Number of Bursting Electrodes, Shafer Lab (AID 2284043; active = hit-call score of the fitted dose curve at least 0.9, where 1 is the maximum)
Method in brief: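 Primary rat cortical neurons were cultured on PEI-coated 48-well MEA plates (16 electrodes/well) and exposed from plating through day 12, with compound renewed at feeds on DIV 5 and 9. Electrodes bursting ≥1 per 2 min were counted on DIV 5, 7, 9, 12; trapezoidal AUC taken.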

[5] = CCTE_Shafer_MEA_dev_per_burst_interspike_interval: CCTE's Neural Network Formation Assay for Burst Interspike Interval, Shafer Lab (AID 2284044)
Method in brief: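 Readout is the average time between spikes inside single-electrode bursts, taken as a well mean across bursting electrodes. Cortical neurons from rat developed networks on MEA plates under continuous 12-day exposure; recordings on days 5, 7, 9 and 12 were integrated by trapezoidal AUC.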

[6] = CCTE_Shafer_MEA_dev_burst_duration_mean: CCTE's Neural Network Formation Assay for Mean Burst Duration, Shafer Lab (AID 2284045)
Method in brief: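 Primary rat cortical neurons on PEI-coated 16-electrode MEA wells, exposed from plating through day 12 with compound renewed at DIV 5 and 9; spontaneous activity recorded days 5, 7, 9, 12. Well-mean burst duration collapsed as trapezoidal AUC, fitted for loss versus DMSO.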

[7] = CCTE_Shafer_MEA_dev_interburst_interval_mean: CCTE's Neural Network Formation Assay for Mean Interburst Interval, Shafer Lab (AID 2284046);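 note: well-mean interburst interval of bursting electrodes as AUC over four recording days; curve fitted for decrease in interburst interval relative to DMSO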
Method in brief: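 Recordings on days 5, 7, 9 and 12 give well-mean interburst interval across actively bursting electrodes, summarized as area under the curve. Cultures: rat cortical neurons, continuous exposure from day 0, compound renewed at feeds; decrease analyzed versus DMSO.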

[8] = CCTE_Shafer_MEA_dev_inter_network_spike_interval_mean: CCTE's Neural Network Formation Assay for Mean Inter-network Spike Interval, Shafer Lab (AID 2284047)
Method in brief: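 Primary rat cortical neurons on 16-electrode MEA wells, exposed from plating day 0 through DIV 12, compound renewed at DIV 5 and 9 media changes. Mean interval between network-spike peaks recorded DIV 5, 7, 9, 12; collapsed as trapezoidal AUC, fitted downward versus DMSO.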

[9] = CCTE_Shafer_MEA_dev_network_spike_number: CCTE's Neural Network Formation Assay for Number of Network Spikes, Shafer Lab (AID 2284048)
Method in brief: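 Primary rat cortical neurons were seeded at 1.5 x 10^5 cells/well on PEI-coated 16-electrode MEA wells with laminin, exposed from plating day 0, compound renewed at DIV 5 and 9. Network spikes were recorded on days 5, 7, 9, 12 and summarized as trapezoidal AUC versus DMSO.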

[10] = CCTE_Shafer_MEA_dev_network_spike_peak: CCTE's Neural Network Formation Assay for Mean Number of Electrodes in Network Spike, Shafer Lab (AID 2284049)
Method in brief: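 Continuous 12-day exposure of rat cortical cultures, starting at plating, on MEA plates. Endpoint: electrodes participating in network-spike peaks, AUC across DIV 5–12, DMSO as negative control.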

[11] = CCTE_Shafer_MEA_dev_spike_duration_mean: CCTE's Neural Network Formation Assay for Mean Spike Duration, Shafer Lab (AID 2284051);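 note: mean network spike duration pooled as area under curve over DIV 5 to 12 recordings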
Method in brief: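 Primary rat cortical neurons on 16-electrode MEA wells (PEI-coated, laminin in plating drop), exposed from plating through DIV 12 with compound renewed at DIV 5 and 9. Mean network-spike duration recorded DIV 5, 7, 9, 12; trapezoidal AUC across days, DMSO baseline.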

[12] = CCTE_Shafer_MEA_dev_network_spike_duration_std: CCTE's Neural Network Formation Assay for Standard Deviation of Network Spike Duration, Shafer Lab (AID 2284052);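 note: area under curve of spike duration SD across recording days 5 to 12; hits are decreases in network spike duration SD versus DMSO vehicle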
Method in brief: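 Primary rat cortical neurons on PEI-coated 16-electrode MEA wells, exposed from plating day 0 through day 12 with compound renewed at DIV 5 and 9. Network spike duration SD recorded on days 5, 7, 9, 12, collapsed as trapezoidal AUC; loss-of-signal fit versus DMSO.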

[13] = CCTE_Shafer_MEA_dev_per_network_spike_spike_number_mean: CCTE's Neural Network Formation Assay for Mean Number of Spikes in a Network Spike, Shafer Lab (AID 2284053)
Method in brief: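 Primary rat cortical neurons on 48-well, 16-electrode MEA plates were exposed from plating to DIV 12, with dosing renewed on DIV 5 and 9. Spikes per network spike (0.05 s peak window) were recorded on DIV 5, 7, 9 and 12 and collapsed as trapezoidal AUC versus DMSO.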

[14] = CCTE_Shafer_MEA_dev_per_network_spike_spike_percent: CCTE's Neural Network Formation Assay for Percent of Spikes in a Network Spike, Shafer Lab (AID 2284054)
Method in brief: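 Primary rat cortical neurons on 16-electrode MEA wells (PEI-coated, laminin at plating), exposed from day 0 with renewal at DIV 5 and 9; spikes within 0.05 s of network-spike peaks over total spikes, AUC across days 5, 7, 9, 12.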

[15] = CCTE_Shafer_MEA_dev_AB: CCTE's Alamar Blue Assay for Cytotoxicity in the Neural Network Formation Assay, Shafer Lab (AID 2284083; active = hit-call score of the fitted dose curve at least 0.9, where 1 is the maximum;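 note: twelve days of exposure from plating with re-dosing on DIV 5 and 9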)
Method in brief: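 Primary rat cortical neurons on PEI-coated 48-well MEA plates, 1.5 x 10^5 cells/well in laminin drop; compound exposure from day 0 of plating for twelve days, renewed at medium changes on DIV 5 and 9. Viability read as resazurin reduction by fluorescence, relative to DMSO.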

[16] = CCTE_Shafer_MEA_dev_mutual_information_norm: CCTE's Neural Network Formation Assay for Mutual Information Normalization, Shafer Lab (AID 2284091)
Method in brief: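 Rat cortical cultures, 48-well MEA, continuous exposure DIV 0–12 with full media/compound change DIV 5 and 9. Readout: inter-electrode mutual information, AxIS adaptive spike detection; AUC across DIV 5/7/9/12 recordings; DMSO baseline, negative fitting direction.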

[17] = CCTE_Shafer_MEA_dev_correlation_coefficient_mean: CCTE's Neural Network Formation Assay for Mean Correlation Coefficient, Shafer Lab (AID 2284093)
Method in brief: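 Spontaneous activity recorded on days 5, 7, 9 and 12 post-plating; pairwise spike correlations are averaged across active electrodes and collapsed to an area-under-curve. Rat cortical cultures are dosed from plating through 12 days, with compound renewed at media changes.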

[18] = UKN2_HCS_IMR90_neural_migration: University of Konstanz (UKN) Leist Lab Neural Crest Cell Migration Assay in human induced IMR90 Pluripotent Stem Cells (UKN2) (AID 2284204); conditions: actives raise or lower the signal
Method in brief: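 iPSC-derived IMR90 neural crest cells on PLO/laminin/fibronectin were seeded around silicone stoppers; after stopper removal, migration in N2-S medium with EGF and FGF ran 24 h before 24 h chemical exposure. Calcein-AM/Hoechst high-content imaging; bidirectional fit versus DMSO.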

[19] = IUF_NPC1b_proliferation_BrdU_72hr: Leibniz Research Institute for Environmental Medicine (IUF) 72-hour Neural Progenitor Cell Bromodeoxyuridine (BrdU) Proliferation Assay (NPC1b) (AID 2284207)
Method in brief: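 hNPC spheres (primary, GW 16-19 fetal cortex), single sphere/well, EGF+FGF medium; 72 h compound, no renewal; BrdU pulse last 16 h; luminescent ELISA; activity vs DMSO baseline; growth-factor withdrawal as positive control.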

[20] = IUF_NPC1a_proliferation_area_72hr: Leibniz Research Institute for Environmental Medicine (IUF) 72-hour Neural Progenitor Cell Proliferation Area Assay (NPC1a) (AID 2284208)
Method in brief: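 hNPC spheres (human fetal cortex, GW 16-19), one per poly-Hema U-bottom well; EGF+FGF medium; dosed day 0, no re-dosing; 72 h, 37C, 5% CO2; phase-contrast sphere area; DMSO = baseline; minus-GF = positive ctrl.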

[21] = IUF_NPC1_viability_72hr: Viability Assessment at 72 hours in the Leibniz Research Institute for Environmental Medicine (IUF) Neural Progenitor Cell Proliferation Assay (NPC1) (AID 2284209)
Method in brief: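 Single spheres (0.25-0.35 mm) of human fetal cortex-derived neural progenitor cells were grown in proliferation medium with EGF and FGF at 37C and 5% CO2. They were exposed for 72 h without renewal, and viability was read by alamar blue resorufin fluorescence.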

[22] = CCTE_Mundy_HCI_Cortical_Synap_Neur_Matur_NeuriteSpotCountPerNeuriteLength: CCTE's Synaptogenesis and Neurite Maturation Assay in rat cortical cells for Neurite Spot Count per Neurite Length, Mundy Lab (AID 2284210)
Method in brief: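 Rat primary cortical cultures, glia arrested with AraC at DIV 5, were dosed with media change at DIV 7 and fixed at DIV 12. Synaptophysin puncta per MAP2-labelled neurite length were quantified by high-content imaging versus DMSO.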

[23] = CCTE_Mundy_HCI_Cortical_NOG_NeuriteCount: CCTE's Neurite Outgrowth Assay in rat cortical cells for Neurite Count, Mundy Lab (AID 2284212);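 note: cells fixed about two days after chemical exposure began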
Method in brief: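 Neurite number per cell from high-content imaging of betaIII-tubulin immunostaining, with Hoechst nuclear counterstain.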

[24] = CCTE_Mundy_HCI_Cortical_NOG_NeuriteLength: CCTE's Neurite Outgrowth Assay in rat cortical cells for Neurite Length, Mundy Lab (AID 2284213)
Method in brief: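 Neurite length was read by high-content imaging of βIII-tubulin-labelled neurites in rat primary cortical cultures. Activity was fitted relative to DMSO.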

Measured: AC50

CC(=O)N[C@@H](CC(=O)O)C(=O)O
active: [19] 11.7 µM
inactive: [1] | [2] | [3] | [4] | [5] | [6] | [7] | [8] | [9] | [10] | [11] | [12] | [13] | [14] | [15] | [16] | [17] | [18] | [20] | [21] | [22] | [23] | [24]
